For eight compounds, z-score and composite z-score results are on record in PubChem BioAssay.

Assay [1] is described as follows: E. coli DRC41 culture turbidity changes, primary screen, E. coli filamentation inducer project, strain DRC41, OD650, 48 h (AID 1152).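 Further: E. coli MC1000 strain DRC41 lacking acrAB efflux pump and sulA.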 The note with it: E. coli DRC41 (acrAB sulA), higher = more signal, called active from +8 up or from −8 down.
The nature of assay [2]: small-molecule binders of probe aLefty1, primary screen, biochemical, small-molecule microarray, 635/667 nm fluorescence (AID 1153).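 Further: score merges spot fluorescence with signal-to-noise ratio from the scanned slide images.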 The conditions noted are these: higher = more signal.
Assay [3] in a line: PSAC antagonists in infected red cells, primary screen, cell-based, P. falciparum Indochina, OD700, 1 h (AID 1154). The note with it: P. falciparum Indochina infected RBC osmotic lysis, higher = more signal, called active from +8 up or from −8 down.
A short description of assay [4]: PSAC antagonists in infected red cells, primary screen, cell-based, P. falciparum Indochina, OD700, 2 h (AID 1155).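 Further: lysis reports solute entry through the parasite surface anion channel PSAC; channel blockers reduce lysis of infected cells.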 The conditions noted are these: P. falciparum Indochina infected erythrocytes, osmotic lysis OD700; higher = more signal, called active from +8 up or from −8 down.
Assay [5] in a line: osmotic lysis modulators in infected erythrocytes, primary screen, PSAC antagonist project, cell-based, P. falciparum Indochina, OD700, 3 h (AID 1156). The note with it: higher = more signal, called active from +8 up or from −8 down.
Assay [6] in a line: PSAC antagonists in infected red cells, primary screen, cell-based, P. falciparum Indochina, OD700, 18 h (AID 1157). The note with it: P. falciparum Indochina infected erythrocytes, osmotic lysis OD700, 18 h; higher = more signal, called active from +8 up or from −8 down.
Assay [7] is described as follows: modulators of S6 phosphorylation in cells, primary screen, cell-based, A549, cytoblot, luminescence, serum-stimulated (AID 1158).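 Further: serum-stimulated A549 lung adenocarcinoma cells; signal is phosphorylated S6 detected by cytoblot immunostaining with HRP secondary.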 The note with it: A549 phospho-S6 cytoblot, 5 h, higher = more signal.
Assay [8] has as its target NADPH oxidase 2 (Homo sapiens) (UniProt P04839). As to the kind of experiment: NOX2-dependent H2O2 signal modulators, primary screen, NOX inhibitor project, cell-based, HEK293-NOX2, PMA-stimulated, Amplex Red fluorescence (AID 1159). Further: test concentration not given here. The conditions noted are these: 45 min, higher = more signal, called active from +8 up or from −8 down.
Assay [9] addresses NADPH oxidase 4 (Homo sapiens) (UniProt Q9NPH5). As to the kind of experiment: NOX4-dependent H2O2 signal modulators, primary screen, NOX inhibitor project, cell-based, HEK293-NOX4, tetracycline-induced, Amplex Red fluorescence (AID 1160). The conditions noted are these: 45 min, higher = more signal, called active from +8 up or from −8 down.
Assay [10] has as its target NADPH oxidase 5 (Homo sapiens) (UniProt Q96PH1). The assay can be described thus: NOX5-dependent H2O2 signal modulators, primary screen, NOX inhibitor project, cell-based, HEK293-NOX5, Amplex Red fluorescence (AID 1161). The conditions noted are these: HEK293-NOX5, ionomycin, 45 min, higher = more signal.
Assay [11] is described as follows: A549 cell viability effects, profiling panel, calcein-AM fluorescence, 48 h, basal (AID 1162). Further: test concentration not given here. The note with it: higher = more signal.
Assay [12] can be described thus: adipocyte viability effects, profiling panel, cell-based, 3T3-L1 adipocytes, calcein-AM fluorescence, 48 h, basal (AID 1163). Further: test concentration not given here. The conditions noted are these: 3T3-L1 adipocytes viability, higher = more signal.
Assay [13] in a line: HepG2 cell viability effects, profiling panel, calcein-AM fluorescence, 48 h, basal (AID 1164). Further: test concentration not given here. The conditions noted are these: higher = more signal.
Assay [14] in a line: MM1S cell viability effects, profiling panel, calcein-AM fluorescence, 48 h, basal (AID 1165).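 Further: viability of MM1S multiple myeloma cells under basal unstimulated conditions; test concentration not given here.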 The note with it: higher = more signal.
The nature of assay [15]: basal RPMI8226 viability, no added stimulus, profiling panel, cell-based, calcein-AM fluorescence, 48 h, PK04 Diversity Set (AID 1166).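 Further: cells grown under basal conditions without added stimulus; test concentration not given here.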 The note with it: RPMI8226 myeloma viability, higher = more signal.
A short description of assay [16]: basal HepG2 mitochondrial membrane potential changes, profiling panel, cell-based, JC-1 fluorescence, 24 h, 100 nL compound (AID 1167). Further: test concentration not given here. The note with it: higher = more signal.
Assay [17] can be described thus: basal 3T3-L1 adipocyte mitochondrial potential changes, profiling panel, cell-based, JC-1 fluorescence, 3T3-L1 adipocytes, 24 h, 100 nL compound (AID 1168). Further: test concentration not given here. The note with it: JC-1 mitochondrial fluorescence, higher = more signal, called active from +8 up or from −8 down.
Assay [18] can be described thus: basal RPMI8226 mitochondrial membrane potential changes, profiling panel, cell-based, JC-1 fluorescence, 24 h, 100 nL compound (AID 1169). Further: test concentration not given here. The conditions noted are these: RPMI8226 myeloma, JC-1 mitochondrial potential fluorescence, higher = more signal.
A short description of assay [19]: basal MM1S mitochondrial membrane potential changes, profiling panel, cell-based, JC-1 fluorescence, 24 h, 100 nL compound (AID 1170). Further: test concentration not given here. The note with it: higher = more signal.
Assay [20] can be described thus: A549 lung cancer cell viability effects, profiling panel, resazurin fluorescence, 24 h, PK04 Diversity Set (AID 1171). Further: test concentration not given here. The conditions noted are these: higher = more signal, called active from +8 up or from −8 down.

The structures appear in SMILES notation. Active and inactive are the calls of the source.

NADPH oxidase 5 (Homo sapiens), sequence (Q96PH1 whole entry, looked up): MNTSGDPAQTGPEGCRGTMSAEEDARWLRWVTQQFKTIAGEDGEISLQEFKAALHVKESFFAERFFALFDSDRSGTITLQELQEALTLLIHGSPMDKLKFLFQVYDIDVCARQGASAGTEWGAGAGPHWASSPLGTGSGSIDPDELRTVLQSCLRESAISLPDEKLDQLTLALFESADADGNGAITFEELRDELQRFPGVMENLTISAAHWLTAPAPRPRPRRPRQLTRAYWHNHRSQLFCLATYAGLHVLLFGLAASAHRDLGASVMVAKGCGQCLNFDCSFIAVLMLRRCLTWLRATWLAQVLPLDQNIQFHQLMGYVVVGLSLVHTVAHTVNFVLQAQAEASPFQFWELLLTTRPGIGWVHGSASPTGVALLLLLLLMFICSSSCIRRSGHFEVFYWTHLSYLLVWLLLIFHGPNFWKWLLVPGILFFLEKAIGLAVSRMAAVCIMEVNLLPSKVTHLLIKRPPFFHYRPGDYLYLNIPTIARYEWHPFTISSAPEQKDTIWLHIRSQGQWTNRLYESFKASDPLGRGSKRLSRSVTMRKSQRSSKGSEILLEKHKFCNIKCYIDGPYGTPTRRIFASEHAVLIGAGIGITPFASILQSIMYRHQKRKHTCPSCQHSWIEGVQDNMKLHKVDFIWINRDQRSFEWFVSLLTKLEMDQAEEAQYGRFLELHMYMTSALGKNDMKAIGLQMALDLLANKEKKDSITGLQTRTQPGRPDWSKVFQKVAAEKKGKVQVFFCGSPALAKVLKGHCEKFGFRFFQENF
NADPH oxidase 2 (Homo sapiens), sequence (P04839 whole entry, looked up): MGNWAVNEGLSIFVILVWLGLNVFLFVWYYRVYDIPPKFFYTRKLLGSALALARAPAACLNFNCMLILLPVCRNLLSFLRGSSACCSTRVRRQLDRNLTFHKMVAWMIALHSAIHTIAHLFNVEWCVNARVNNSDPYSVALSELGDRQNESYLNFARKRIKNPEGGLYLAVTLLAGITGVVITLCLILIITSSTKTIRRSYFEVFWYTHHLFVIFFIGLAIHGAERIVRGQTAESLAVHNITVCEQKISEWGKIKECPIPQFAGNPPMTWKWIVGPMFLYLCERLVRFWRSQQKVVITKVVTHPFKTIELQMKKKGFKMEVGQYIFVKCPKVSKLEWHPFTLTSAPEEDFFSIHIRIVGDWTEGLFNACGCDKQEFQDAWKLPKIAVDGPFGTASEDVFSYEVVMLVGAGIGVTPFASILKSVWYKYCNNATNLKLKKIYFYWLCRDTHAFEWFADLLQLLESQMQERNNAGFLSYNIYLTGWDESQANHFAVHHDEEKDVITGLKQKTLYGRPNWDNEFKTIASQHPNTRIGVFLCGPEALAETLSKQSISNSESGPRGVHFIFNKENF
NADPH oxidase 4 (Homo sapiens), sequence (Q9NPH5 whole entry, looked up): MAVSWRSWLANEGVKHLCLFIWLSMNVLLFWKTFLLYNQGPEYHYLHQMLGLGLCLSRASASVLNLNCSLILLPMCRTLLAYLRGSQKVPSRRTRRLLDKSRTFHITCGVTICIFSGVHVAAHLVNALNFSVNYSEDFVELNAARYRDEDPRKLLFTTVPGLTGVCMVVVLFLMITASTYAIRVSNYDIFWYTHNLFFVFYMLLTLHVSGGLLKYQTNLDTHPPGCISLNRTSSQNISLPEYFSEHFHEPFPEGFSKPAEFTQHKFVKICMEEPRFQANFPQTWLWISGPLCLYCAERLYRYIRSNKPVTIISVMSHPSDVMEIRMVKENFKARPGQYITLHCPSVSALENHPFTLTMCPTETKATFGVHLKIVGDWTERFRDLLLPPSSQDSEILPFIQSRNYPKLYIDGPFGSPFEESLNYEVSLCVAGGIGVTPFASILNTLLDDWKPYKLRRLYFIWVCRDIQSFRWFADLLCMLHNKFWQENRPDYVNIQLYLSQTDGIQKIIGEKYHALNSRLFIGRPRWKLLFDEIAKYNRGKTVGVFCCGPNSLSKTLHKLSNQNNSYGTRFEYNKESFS

In the case of `C[C@@H](c1ccccc1)N1C(=O)[C@H]2[C@H]3[C@H](O)[C@H](O)CC(=NO[C@@H]4O[C@H](CO)[C@@H](O)[C@H](O)[C@H]4O)[C@@H]3CC[C@H]2C1=O`, the z-score in assay [1] was 0.387 (inactive); in [3], -0.091 (inactive); in assay [4], -0.076 (inactive); in [5], -0.698 (inactive); in assay [6], -0.137 (inactive); in assay [7] it was -0.689. The z-score was -0.119 (inactive) in [8]; 0.552 (inactive) in [9]; 0.0309 in assay [10]; -0.57 in [11]; 0.698 in assay [12]; -0.943 in assay [13]. Also, the z-score in [14] is 0.21; in [15], -0.253; in [16], -0.688; in assay [17] it was 0.418 (inactive); in assay [18], -0.206; in [19], -0.189. In addition, in assay [20], the z-score is -0.644 (inactive). Also, in assay [2], the composite z-score is -0.0272.
In the case of `COC(=O)CC=C[C@@H](C)[C@@H](C=NO[C@H](C)c1cn([C@H](CO)Cc2ccccc2)nn1)NS(=O)(=O)c1ccc(C)cc1`, the z-score in [1] was -0.0528 (inactive); in [3] it was 2.17 (inactive); in [4] it was 0.674 (inactive); in assay [5], 0.605 (inactive); in [6], 0.22 (inactive); in [7], -1.07. For the same compound, the z-score in assay [8] is 0.679 (inactive); in assay [9], 0.685 (inactive); in assay [10] it was -0.0369; in assay [11], -0.775; in [12] it was -0.0125; in assay [13] it was -0.647. The z-score in assay [14] was -0.0023; in [15], -0.254; in [16], -0.416; in assay [17] it was -2.46 (inactive); in assay [18] it was 0.696; in assay [19], 0.571. In addition, in assay [20], the z-score is -0.102 (inactive). Also, in assay [2], the composite z-score was determined as 0.173.
For the compound `C[C@H]1COC(=O)[C@@H]2CCCN2C(=O)[C@@H](C)COC(=O)[C@H](Cc2ccccc2)NC1=O`, the z-score was -0.0891 (inactive) in [1]; 0.115 (inactive) in assay [3]; -0.29 (inactive) in assay [4]; 0.968 (inactive) in [5]; 0.22 (inactive) in assay [6]; 0.413 in assay [7]. Further, the z-score in assay [8] was -0.45 (inactive); in assay [9] it was -0.114 (inactive); in assay [10], -0.272; in [11] it was -0.398; in assay [12], -0.501; in assay [13], -0.501. The z-score in assay [14] is 0.119; in assay [15], -0.364; in assay [16], 0.278; in assay [17], -0.906 (inactive); in assay [18], -0.287; in assay [19], -0.825. In addition, in assay [20], the z-score was 0.264 (inactive). Besides, in assay [2], the composite z-score is -0.394.
Take `Cc1cc2c(c(=O)o1)[C@@H](O)[C@H]1O[C@H]1C2=O`: the z-score was -1.63 (inactive) in assay [1]; 0.381 (inactive) in [3]; 0.716 (inactive) in assay [4]; 0.634 (inactive) in assay [5]; 0.348 (inactive) in assay [6]; 0.0719 in assay [7]. Also, the z-score is 1.6 (inactive) in assay [8]; -0.899 (inactive) in assay [9]; -1.31 in assay [10]; -0.223 in assay [11]; 0.374 in assay [12]; 0.123 in [13]. In addition, the z-score was 0.65 in [14]; -1.15 in assay [15]; -0.352 in assay [16]; -0.659 (inactive) in assay [17]; -0.141 in assay [18]; 0.0583 in assay [19]. The z-score in assay [20] is -0.588 (inactive). In assay [2], this compound registered a composite z-score of -0.0547.
Consider `CON=Cc1ccc(C(=O)N2[C@H](c3ccc(C)cc3)[C@@H](C)CC[C@H]2C(=O)OC)cc1`, for which the z-score in assay [1] was -0.134 (inactive); in assay [3] it was 1.65 (inactive); in [4], 1.25 (inactive); in assay [5], 0.0014 (inactive); in assay [6] it was 1.1 (inactive); in [7], -0.0424. Besides, the z-score in [8] was -0.88 (inactive); in assay [9] it was -0.304 (inactive); in [10] it was -0.376; in assay [11] it was 0.281; in [12] it was 0.0609; in assay [13], -0.296. Moreover, the z-score in assay [14] is 0.336; in [15], 0.0411; in assay [16], 0.129; in assay [17] it was 0.345 (inactive); in assay [18], 0.344; in assay [19], 1.07. The z-score in [20] was 1.03 (inactive). For the same compound, the composite z-score in assay [2] was -0.147.
Take `O=C1[C@H]2[C@H]3[C@H](O)[C@H](O)CC(=NOC[C@@H](O)COCc4ccco4)[C@H]3CC[C@H]2C(=O)N1c1ccc(F)cc1F`: the z-score in assay [1] is -0.575 (inactive); in assay [3], 1.12 (inactive); in [4], -0.479 (inactive); in assay [5] it was 0.679 (inactive); in [6] it was -1.14 (inactive); in [7] it was 1.69. Moreover, the z-score was -0.249 (inactive) in assay [8]; 0.498 (inactive) in assay [9]; 1.09 in assay [10]; 1.1 in assay [11]; 1.06 in assay [12]; -0.0367 in [13]. Moreover, the z-score in assay [14] was 0.621; in assay [15], -0.478; in [16], 0.501; in assay [17], -0.162 (inactive); in [18] it was -0.117; in [19] it was -1.68. Also, the z-score in [20] was 0.224 (inactive). Moreover, the composite z-score in assay [2] turned out to be 0.153.
As for `C[C@@H]1CC[C@H]2C(=O)O[C@@H](COc3ccc(C(C)(C)C)cc3)CN2[C@@H]1c1ccc(Br)cc1`, the z-score in [1] is 0.328 (inactive); in assay [3], 0.857 (inactive); in assay [4], 0.681 (inactive); in assay [5] it was -1.34 (inactive); in assay [6], 0.54 (inactive); in assay [7], -0.0874. The z-score in assay [8] was -0.303 (inactive); in assay [9] it was 0.732 (inactive); in assay [10], 0.154; in assay [11] it was 0.373; in assay [12], 1.03; in assay [13] it was 0.843. Also, the z-score is -2.33 in assay [14]; -0.391 in [15]; -1.05 in assay [16]; -0.391 (inactive) in assay [17]; -0.509 in assay [18]; 0.291 in assay [19]. The z-score in assay [20] was 1.99 (inactive). The composite z-score in [2] is -0.229.
For the compound `C=COC[C@@H]1CN2[C@@H](CC[C@@H](C)[C@@H]2c2ccc(Br)cc2)C(=O)O1`, the z-score in [1] is -0.778 (inactive); in assay [3], 2.08 (inactive); in assay [4] it was -0.0728 (inactive); in [5], 0.429 (inactive); in assay [6], -0.959 (inactive); in [7], 0.993. Also, the z-score is 0.723 (inactive) in assay [8]; -0.595 (inactive) in assay [9]; -1.14 in [10]; -0.0396 in assay [11]; 0.566 in [12]; -0.388 in assay [13]. Besides, the z-score in assay [14] is -1.04; in [15] it was -0.731; in assay [16], -0.284; in assay [17], 0.347 (inactive); in assay [18] it was -0.795; in assay [19], -0.228. The z-score in assay [20] is 0.378 (inactive). In addition, the composite z-score in [2] is -0.0984.
